Data taken from PubChem BioAssay AID1159580 (chemical genetic matrix, 2015).
The campaign covered roughly 5,500 compounds. About 2,000 (36%) were called active. Inconclusive results (about 18%) are left out. No stated cut-off is given here; in the data, active means normalized growth mostly below about 0.91 (no sharp cut-off); inconclusive means no clear call, values can overlap the other calls; inactive means mostly above about 0.92. Some of the results follow.

Test: chemical genetic growth profiling, strain panel (AID 1159580);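 further: tested at 20 µM; growth read once vehicle control cultures reached saturation at 30 °C; 1 = growth at the plate median or of vehicle wells; lower values mean less growth of the strain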
Details: S. cerevisiae deletion strains, growth OD

Measured: normalized growth

COC(=O)C(N)Cc1ccc(Cl)cc1 (stereo not given)
inactive: locus YAL040C, strain CLN3, active compounds read low 0.998 | locus YCL061C, strain MRC1 (second series), active compounds read low 0.993 | locus YDR363W, strain ESC2, active compounds read low 0.976 | locus YER002W, strain NOP16, active compounds read low 0.988 | locus YGR229C, strain SMI1, active compounds read low 0.99 | locus YNL153C, strain GIM3, active compounds read low 1.01 | locus YNL175C, strain NOP13, active compounds read low 0.965 | locus YNL197C, strain WHI3, active compounds read low 0.965 | locus YNL224C, strain SQS1, active compounds read low 0.984 | locus YOR083W, strain WHI5 (second series), active compounds read low 0.91
